Results: PubChem BioAssay AID1159580 (chemical genetic matrix, 2015)
The campaign covered roughly 5,500 compounds. About 2,000 (36%) were called active. Another 18% or so got no clear call; they are omitted. Rule as the data show it: active = normalized growth mostly below about 0.91 (no sharp cut-off); inconclusive = no clear call, values can overlap the other calls; inactive = mostly above about 0.92. The list shows a part of the results.

Test: chemical genetic growth profiling, strain panel (AID 1159580);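 also: tested at 20 µM; growth read once vehicle control cultures reached saturation at 30 °C; 1 = growth at the plate median or of vehicle wells; lower values mean less growth of the strain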
Settings: S. cerevisiae deletion strains, growth OD

Measured: normalized growth

COc1ccc2nc(S(=O)Cc3ncc(C)c(OC)c3C)[nH]c2c1 (centres undefined)
active: locus YAL021C, strain ccr4, active compounds read low 0.795 | locus YBR009C, strain hhf1, active compounds read low 0.907 | locus YBR279W, strain paf1, active compounds read low 0.913 | locus YDR069C, strain doa4, active compounds read low 0.812 | locus YDR392W, strain spt3, active compounds read low 0.556 | locus YER155C, strain BEM2 (second series), active compounds read low 0.812 | locus YHR013C, strain ard1, active compounds read low 0.753 | locus YHR030C, strain SLT2, active compounds read low 0.791 | locus YJL095W, strain BCK1, active compounds read low 0.752 | locus YLR221C, strain rsa3, active compounds read low 0.904 | locus YLR262C, strain YPT6 (second series), active compounds read low 0.857 | locus YLR320W, strain mms22, active compounds read low 0.765 | locus YNL071W, strain lat1, active compounds read low 0.702 | locus YOR070C, strain gyp1, active compounds read low 0.897 | locus YOR106W, strain vam3, active compounds read low 0.857 | locus YPL051W, strain arl3, active compounds read low 0.846
inactive: locus YAL026C, strain drs2, active compounds read low 1 | locus YAL030W, strain snc1, active compounds read low 1.02 | locus YBL061C, strain skt5, active compounds read low 1.01 | locus YBR023C, strain chs3, active compounds read low 0.957 | locus YBR171W, strain sec66, active compounds read low 1.02 | locus YBR231C, strain swc5, active compounds read low 0.953 | locus YCL011C, strain gbp2, active compounds read low 1.01 | locus YCL016C, strain dcc1, active compounds read low 0.962 | locus YCL061C, strain MRC1, active compounds read low 1.01 | locus YCL069W, strain vba3, active compounds read low 1.02 | locus YCR088W, strain abp1, active compounds read low 1.02 | locus YDL005C, strain med2, active compounds read low 1.02 | locus YDL040C, strain nat1, active compounds read low 1.02 | locus YDR001C, strain nth1, active compounds read low 1.02 | locus YDR137W, strain rgp1, active compounds read low 0.907 | locus YDR159W, strain sac3, active compounds read low 0.975 | locus YDR195W, strain ref2 1.02 | locus YDR297W, strain sur2, active compounds read low 1.01 | locus YDR334W, strain swr1, active compounds read low 1.01 | locus YDR335W, strain msn5, active compounds read low 1 | locus YEL003W, strain gim4, active compounds read low 1.01 | locus YEL037C, strain rad23, active compounds read low 1.02 | locus YEL061C, strain CIN8 (second series), active compounds read low 1.02 | locus YER015W, strain faa2, active compounds read low 0.987 | locus YER016W, strain bim1, active compounds read low 1.02 | locus YER111C, strain swi4, active compounds read low 1.02 | locus YFR010W, strain ubp6, active compounds read low 0.999 | locus YGL167C, strain pmr1, active compounds read low 1.02 | locus YGL173C, strain kem1, active compounds read low 1.01 | locus YGL227W, strain vid30, active compounds read low 1.02 | locus YGL240W, strain doc1, active compounds read low 0.934 | locus YGL253W, strain hxk2, active compounds read low 1.01 | locus YHR027C, strain rpn1, active compounds read low 1.01 | locus YHR079C, strain IRE1, active compounds read low 0.885 | locus YHR142W, strain chs7, active compounds read low 1.01 | locus YJL092W, strain hpr5, active compounds read low 1.02 | locus YJL095W, strain BCK1 (second series), active compounds read low 1.02 | locus YJL115W, strain asf1, active compounds read low 1.02 | locus YJL129C, strain trk1, active compounds read low 0.994 | locus YJL154C, strain vps35, active compounds read low 1.02 | locus YJL164C, strain tpk1, active compounds read low 0.942 | locus YJL166W, strain qcr8, active compounds read low 0.911 | locus YJL187C, strain SWE1, active compounds read low 0.998 | locus YJR066W, strain TOR1, active compounds read low 0.879 | locus YKL160W, strain elf1, active compounds read low 0.941 | locus YKR026C, strain gcn3, active compounds read low 1.01 | locus YKR091W, strain srl3, active compounds read low 1.02 | locus YLL001W, strain dnm1, active compounds read low 1.01 | locus YLL026W, active compounds read low 0.983 | locus YLL041C, strain sdh2, active compounds read low 1.02 | locus YLR027C, strain aat2, active compounds read low 0.948 | locus YLR258W, strain gsy2, active compounds read low 0.989 | locus YLR342W, strain FKS1, active compounds read low 1.01 | locus YLR357W, strain rsc2, active compounds read low 1 | locus YLR370C, strain arc18, active compounds read low 1.02 | locus YLR384C, strain iki3, active compounds read low 1.03 | locus YML120C, strain ndi1, active compounds read low 0.975 | locus YMR058W, strain fet3, active compounds read low 0.999 | locus YMR125W, strain sto1, active compounds read low 1.01 | locus YMR129W, active compounds read low 1.03 | locus YMR205C, strain PFK2, active compounds read low 0.915 | locus YMR231W, strain pep5, active compounds read low 1.01 | locus YNL183C, strain NPR1, active compounds read low 0.86 | locus YNL209W, strain ssb2, active compounds read low 0.98 | locus YNL248C, strain rpa49, active compounds read low 1.02 | locus YNL322C, strain KRE1 (second series), active compounds read low 1.03 | locus YNR049C, strain mso1, active compounds read low 1.02 | locus YOR001W, strain rrp6, active compounds read low 0.996 | locus YOR080W, strain dia2, active compounds read low 1.01 | locus YOR083W, strain WHI5, active compounds read low 0.984 | locus YOR231W, strain MKK1, active compounds read low 1.04 | locus YOR265W, strain rbl2, active compounds read low 0.995 | locus YOR270C, strain vph1, active compounds read low 0.994 | locus YOR290C, strain snf2, active compounds read low 0.991 | locus YPL078C, strain atp4, active compounds read low 0.989 | locus YPL106C, strain sse1, active compounds read low 1 | locus YPL240C, strain hsp82, active compounds read low 1.01 | locus YPL256C, strain CLN2, active compounds read low 0.988
